Test results taken from ChEMBL document CHEMBL4513216, “Probing the Open Global Health Chemical Diversity Library for Multistage-Active Starting Points for Next-Generation Antimalarials” (ACS Infect Dis, 2020).
Out of some 68,000 compounds screened, about 2,700 (4%) showed an effect of 50% or more. This is one part of a sample in which strong results are shown more often than they occur.

Tested on: Plasmodium berghei
Test: Screen against P. berghei liver stage (PbLuc), transformed with Luciferase, at 2uM
Format: functional, HepG2
Details: tested at 2 uM

Row | SMILES | INHIBITION
1 | Cc1nc(C2CCCN(C(=O)c3c(C)nn4cccnc34)C2)no1 (stereo not drawn) | -1.02%
2 | CN1[C@@H](C(=O)NCC2CC2)C[C@H]2CN(Cc3ccsc3)C[C@H]21 | 1.29%
3 | CCc1nnsc1C(=O)N(C)Cc1nnc2n1CCC2 | -8.74%
4 | CCCNC(=O)NC(=O)CN1C=Nc2ccccc2S1(=O)=O | -35.65%
5 | CCc1n[nH]c(C2CN(C(=O)c3cc4c(s3)CCCC4)CCO2)n1 (stereo not drawn) | 20.28%
6 | CCC[C@H]1CN(CCOC)C[C@@H]1NC(=O)Cn1cc(C)cn1 | -17.99%
7 | CO[C@H]1CCN(Cc2ccccn2)[C@@H]2CN(Cc3ccco3)C[C@H]12 | 23.7%
8 | CCN(Cc1noc(CC(C)C)n1)Cc1ccccc1Cl | -33.2%
9 | O=C(Nc1ccncc1)C1=NN(c2ccccc2)C(=O)CN1 | 17.59%
10 | CNC(=O)N1CC[C@H]2N(C)CC[C@@]2(C(=O)Nc2ccccc2)CC1 | 62.13%
11 | O=C(NCCCn1cccn1)N1CCCC1c1ccsc1 (stereo not drawn) | 16.21%
12 | CN(C)C(=O)c1ccn(-c2ccc3ccccn23)n1 | 6.35%
13 | COc1cccc(OC2CN(C(=O)C3CCCN(C(=O)N(C)C)C3)C2)c1 (stereo not drawn) | 52.6%
14 | Cc1nc(-c2ccsc2)ccc1C(=O)NCCCN1CCOCC1 | -10.47%
15 | Cc1n[nH]cc1CNCc1cccc(OCC(F)(F)F)c1 | 36.91%
16 | O=C(N[C@]12CC1CN(C(=O)c1ccco1)C2)c1cccc(F)c1 (stereo partly drawn) | 52.36%
17 | COCCc1ncc(CN2C[C@@H](C(=O)O)[C@H](C(C)C)C2)cn1 | -59.6%
18 | COC[C@@]12CCO[C@@H]1CCN(C(=O)Cc1ccccc1F)C2 | -26.85%
19 | CC(C)C(C(=O)N1CCCN(c2cccnn2)CC1)n1cncn1 (stereo not drawn) | -0.6%
20 | CN(C)c1ccc(CNCc2cnc(N3CCOCC3)nc2)cn1 | -160.54%
21 | COc1cccc(-c2n[nH]cc2CNC2CCN(C3CC3)CC2)c1 | -13.89%
22 | O=C(Nc1cccnc1)c1ccc(-n2cncn2)nn1 | -7.69%

Row | SMILES | INHIBITION
23 | O=C(NCc1ccnc(OCC(F)(F)F)c1)NCC1CCOC1 (stereo not drawn) | -3.72%
24 | CNC(=O)[C@@]12CCO[C@@H]1CCN(Cc1ccc3c(c1)OCO3)C2 | 39.02%
25 | CN1CCCN(S(=O)(=O)c2cccc(C(=O)N3CCCCCC3)c2)CC1 | 54.75%
26 | COc1cccn(CC(=O)N(C)CCSC)c1=O | 21.97%
27 | CCOCCN1CCc2cncnc2C1 | 31.51%
28 | O=C(O)c1nnn(-c2ccccc2F)c1-c1ccncc1 | 37.61%
29 | CC(C)(C)n1ncc(NCCc2ccccc2C(F)(F)F)c(Cl)c1=O | -59.58%
30 | c1cc(CN2CCC3(CC2)COC(COCC2CC2)C3)ccn1 (stereo not drawn) | 55.57%
31 | O=C1CC(N2CCN(c3ccccc3O)CC2)C(=O)N1Cc1cccs1 (stereo not drawn) | 19.62%
32 | Fc1cccc(-c2nnn3c2COCC(CNCc2nccs2)C3)c1 (stereo not drawn) | 3.18%
33 | COc1cccc(CN(C)Cc2cccc(C#N)c2)c1OC | 3.3%
34 | CCS(=O)(=O)Cc1ccn(-c2cccc(F)c2)n1 | 6.82%
35 | Cc1cc(C(=O)N2CCOC[C@H](Oc3cccnc3)C2)c(C(F)(F)F)o1 | 19.42%
36 | CCc1ccc(CNc2ccccc2CN2CCC(O)CC2)o1 | -10.29%
37 | Cc1ccc(NC(=O)c2ccc(=O)n(CC(=O)NC3CCCC3)n2)cc1 | 50.2%
38 | O=C(CC1CCN(c2cccnn2)CC1)Nc1cccnc1 | 50.17%
39 | O=c1[nH]c(-c2ccc(Cl)cc2)nc2c1CCNC2 | 57.21%
40 | Cc1cc(C(=O)N2C[C@@H]3C(CN(C)CCc4ccccn4)[C@@H]3C2)c(C)o1 (stereo partly drawn) | 33.7%
41 | CCOc1ncnc2c1CCN(C(=O)c1ccncc1F)CC2 | 28.85%
42 | Cc1nc(COC[C@@H]2CC[C@H]3[C@H](CCN3c3ncccn3)O2)cs1 | -8.23%
43 | CN(Cc1ccc(F)cc1)C(=O)NCc1nnc2n1CCCCC2 | -43.41%
44 | Cc1cc(N2CCCC2(C)c2nc(C)cc(C(=O)N(C)C)n2)ncn1 (stereo not drawn) | -27.61%

Row | SMILES | INHIBITION
45 | CCN1CCN(S(=O)(=O)c2cc(C)c(Cl)cc2Cl)CC1 | 26.09%
46 | COC1COC2(CCN(Cc3cccc(Cl)c3)CC2)C1 (stereo not drawn) | 23.81%
47 | CN(CCc1ccncc1)C1CCCN(Cc2noc(C3CC3)n2)C1 (stereo not drawn) | 22.34%
48 | COCC(O)CN(C)c1cc(C(F)(F)F)nc(-c2cccnc2)n1 (stereo not drawn) | -2.47%
49 | O=C(NCC(O)c1ccc(F)c(F)c1)c1ccccc1F (stereo not drawn) | 26.74%
50 | CCC(C)(C)NC(=O)COC(=O)c1cc(C)ccc1NC(=O)N(C)C | 60.64%
51 | Cc1nn(C)c(C)c1CC(=O)N1CCC(N(C)c2cccnn2)CC1 | -48.87%
52 | Cc1nn(C)cc1CN1CCCC(n2c(=O)oc3ccc(Cl)cc32)C1 (stereo not drawn) | 13.17%
53 | Cc1cccc(NC(=O)[C@@H]2CCCN2CC(=O)Nc2ccccc2)n1 | -32.35%
54 | COc1ccc(C2SCC(=O)Nc3n[nH]cc32)c(OC)c1OC (stereo not drawn) | 2.66%
55 | CC(CC(=O)NCCNS(C)(=O)=O)C1CCCCC1 (stereo not drawn) | -13.76%
56 | CCCc1nc2c(c(C)c(C)n2Cc2ccccn2)c(N)c1CC | -17.84%
57 | CC(Cn1cccn1)NC(=O)Nc1nccs1 (stereo not drawn) | 43.93%
58 | Cn1cc(-c2cnc(N3CCOCC3)nc2)cc1C(=O)NCCC#N | -0.45%
59 | Cc1noc(C2CCCN(C(=O)CCNc3ncccn3)C2)n1 (stereo not drawn) | 31.78%
60 | CN1CCN(S(=O)(=O)c2cccc(S(=O)(=O)C3CCS(=O)(=O)C3)c2)CC1 (stereo not drawn) | 28.43%
61 | CC(NC(=O)N1CCC[C@H]1CO)c1noc(-c2ccccc2)n1 (stereo partly drawn) | 5.28%
62 | CCN(C(=O)CSc1ccc(C(F)(F)F)cn1)C1CC1 | -69.56%
63 | c1ccc(-c2nccc(N3CCc4c(ncn4C4CC4)C3)n2)cc1 | 24.51%
64 | CC(=O)NCC(=O)N1Cc2cc(C#N)ccc2C1c1cnco1 (stereo not drawn) | -9.91%
65 | CCc1noc(-c2ccc(SCC(=O)O)nc2)n1 | 47.9%
66 | Cc1nn(C)c(C)c1C(=O)NCc1ccnc(OCC(F)(F)F)c1 | 11.09%

Row | SMILES | INHIBITION
67 | Cc1ccccc1N1CCCN(C(=O)CCc2ccncc2)CC1 | 1.42%
68 | COc1cc(C2c3c(n[nH]c3C)N=C3COC(=O)C32)cc(Br)c1O (stereo not drawn) | 37.18%
69 | Cc1ccc(CN2CCN(Cc3ccc(N(C)C)nc3)CC2=O)cc1C | 61.3%
70 | Cn1nnnc1SC1CCCN(c2cccc(F)c2)C1=O (stereo not drawn) | 14.65%
71 | Cc1ccc(C)c(OC2CCN(C(=O)c3ccc(C)[nH]c3=O)CC2)c1 | 54.85%
72 | Nc1nc(NCCc2[nH]nc3c2CCCC3)cc(N2CCOCC2)n1 | 67.28%
73 | Cn1nc(C2CCCN(Cc3cccc(F)c3)C2)c2nccnc21 (stereo not drawn) | -13.37%
74 | Cc1cc2nc(CO[C@H]3CN(C4CCN(C)CC4)C[C@H]3F)[nH]c2cc1C | 50.7%
75 | CCN(Cc1noc(C2CC2)n1)C(=O)c1onc2ccccc12 | 51.31%
76 | COc1cccc(COCC(=O)N2CCCC(c3ccn[nH]3)C2)c1 (stereo not drawn) | 14.97%
77 | Cc1cnn(CCNCc2nc(CNC(=O)c3ccccc3)no2)c1 | 47.23%
78 | CCN(CC)CCCC(C)NC(=O)c1ccccc1-n1cccn1 (stereo not drawn) | 19.33%
79 | c1csc(-c2nc(CN3CCOC(Cn4cncn4)C3)co2)c1 (stereo not drawn) | 71.48%
80 | Cc1ccc(CN(Cc2ccccn2)C(=O)CCC2CCCN(C)C2)s1 (stereo not drawn) | 50.59%
81 | Cc1cccc(C(C(=O)N(C)CCc2cn[nH]c2)N(C)C)c1 (stereo not drawn) | 67.28%
82 | COCCN1CCCC(O)(CN2CCN(Cc3ccncc3)CC2)C1=O (stereo not drawn) | 15.73%
83 | Cc1cc(N2CCC(O)(CN(C)C(=O)CCN)C2)c2cnccc2n1 (stereo not drawn) | -17.65%
84 | Cc1cc(C(=O)N2CCC3(C2)CN(c2ccsc2)C(=O)CN3C)[nH]n1 (stereo not drawn) | 13.04%
85 | CSCc1noc(CN2CC(Cc3ccccc3)CC2=O)n1 (stereo not drawn) | 6.75%
86 | O=C(Nc1cc(-c2ccccc2)on1)N1CCN(CCO)CC1 | 45.19%
87 | COCC1CN(Cc2ccc(OC)cc2)Cc2nn(C)cc21 (stereo not drawn) | -62.13%
88 | CC(=O)Nc1ccc(CNc2ccn(Cc3ccccc3)n2)cc1 | 35.56%

Row | SMILES | INHIBITION
89 | O=C(C1CCCC1)N1CCC(c2ccnc(Nc3cnccn3)n2)C1 (stereo not drawn) | 37.81%
90 | Cc1nc(NC(=O)c2c(-n3cnnn3)sc(C)c2C)sc1C | 60.67%
91 | Cc1noc(C)c1S(=O)(=O)NC(=O)COc1cccc(C(C)C)c1 | 42.99%
92 | c1cncc(N2CCOCC3(CCCN(Cc4cccs4)C3)C2)c1 (stereo not drawn) | -26.24%
93 | Cc1nn(C)c(C)c1C1CCCN1c1ncnc2[nH]ccc12 (stereo not drawn) | -41.8%
94 | Cc1nccc(NCc2cc3n(n2)CCCN(C(=O)C2CCC2)C3)n1 | 55.7%
95 | COc1ccc(C[C@H]2CN(C(=O)CS(C)(=O)=O)CC[C@H]2OC)cc1 | 39.18%
96 | Cc1cc(C(F)(F)F)cc(N2C[C@@H](CN3CCOCC3)[C@@H](CO)C2)n1 | -18.71%
97 | CC1(C)CN(C(=O)c2occc2COc2cccc(C#N)c2)CCO1 | -0.41%
98 | O=C(NCC1(O)COCCN(Cc2ccc(O)cc2)C1)c1cnccn1 (stereo not drawn) | 30.1%
99 | CC(=O)c1cc(CC(=O)NCc2cccc(F)c2F)cs1 | 36.26%
100 | Cc1cnn(C2CCCN(C(=O)c3ccnc(N(C)C)c3)C2)c1 (stereo not drawn) | -21.91%
101 | Cc1cccc(-c2noc(CN3CCCC(Cn4cncn4)C3)n2)c1 (stereo not drawn) | 54.85%
102 | CCN(CC)C1COc2c(cc(Br)c(C)c2Br)C1=O (stereo not drawn) | 58.18%
103 | OCC1(Cc2ccc(F)cc2F)CCCN(Cc2ccncc2)C1 (stereo not drawn) | 61.48%
104 | Cc1nnc(CN(Cc2cccc(Cl)c2)C(C)C)o1 | 41.05%
105 | COc1ccc(C(=O)C2CCCN(Cc3cccc(F)c3)C2)c(OC)c1 (stereo not drawn) | -14.94%
106 | CC(C)N(C(=O)CCc1ccco1)C1CCOCC1 | 76.6%
107 | CCN(CC)C(CNC(=O)c1ccc(-n2cncn2)cc1)c1ccsc1 (stereo not drawn) | -12.13%
108 | O=C(Nc1cccc(CNCc2csc(Br)c2)c1)C1CC1 | -0.64%
